# BoNT F protease – BoNT/F light chain protease inhibitors, primary screen, biochemical, flow cytometry, MLPCN library; inhibition, % at 10 µM; Multiplex microsphere protease cleavage assay; AID 588497, 2011; Botulinum neurotoxin type F light chain protease (Clostridium botulinum); actives 0.22% (n = 360,000); in the data active = inhibition above about 35%, passing the limit was not always enough; inconclusive = no clear call, values can overlap the other calls
# Autofluor counter – compound fluorescence in toxin protease inhibitor counterscreen | actives 3.1% (n = 360,000) | fluorescence intensity (test concentration not listed) | AID 624483 | compound autofluorescence counterscreen, microsphere flow cytometry; hits give high values; in the data active = fluorescence intensity above about 16000; inconclusive = no clear call, values can overlap the other calls
# Anthrax LF prot – Bacillus anthracis LF protease inhibitors, primary screen, biochemical, multiplex microsphere, MLPCN library; Lethal factor (Bacillus anthracis), P15917; multiplex microsphere protease cleavage assay; inhibition, % at 10 µM; actives 0.12% (n = 360,000); AID 588501, 2011
# Target sequence (P15917 whole entry, looked up): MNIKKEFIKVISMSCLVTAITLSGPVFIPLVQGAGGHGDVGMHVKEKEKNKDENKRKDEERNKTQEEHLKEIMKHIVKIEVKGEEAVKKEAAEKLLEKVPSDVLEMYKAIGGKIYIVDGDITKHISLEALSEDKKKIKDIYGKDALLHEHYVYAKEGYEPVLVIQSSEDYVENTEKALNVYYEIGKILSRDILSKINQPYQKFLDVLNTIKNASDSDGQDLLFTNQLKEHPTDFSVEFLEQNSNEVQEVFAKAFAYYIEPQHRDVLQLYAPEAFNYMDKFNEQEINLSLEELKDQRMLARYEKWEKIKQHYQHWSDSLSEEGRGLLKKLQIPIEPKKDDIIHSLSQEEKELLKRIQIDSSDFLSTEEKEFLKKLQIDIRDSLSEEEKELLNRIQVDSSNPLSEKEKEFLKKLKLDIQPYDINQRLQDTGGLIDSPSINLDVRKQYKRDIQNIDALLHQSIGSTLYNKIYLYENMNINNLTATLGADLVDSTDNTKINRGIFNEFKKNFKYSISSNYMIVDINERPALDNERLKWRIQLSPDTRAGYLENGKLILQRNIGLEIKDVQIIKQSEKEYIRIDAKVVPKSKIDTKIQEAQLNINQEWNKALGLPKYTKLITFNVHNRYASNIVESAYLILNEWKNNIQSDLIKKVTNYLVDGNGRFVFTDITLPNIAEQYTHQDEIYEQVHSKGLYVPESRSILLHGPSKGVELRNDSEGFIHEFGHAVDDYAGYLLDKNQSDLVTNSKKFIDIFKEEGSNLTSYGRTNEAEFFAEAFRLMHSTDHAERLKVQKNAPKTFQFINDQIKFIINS
# BoNT-A LC inh2 – BoNT/A light chain protease inhibitors, primary screen, biochemical, flow cytometry, MLPCN library; Botulinum neurotoxin type A light chain protease (Clostridium botulinum A str. ATCC 3502); multiplex microsphere protease substrate cleavage; AID 588499, 2011; actives 0.17% (n = 360,000); inhibition, % at 10 µM
# Vc quorum ag – inducers of Vibrio cholerae quorum light production without autoinducers, primary screen, BH1578 luxS cqsA deficient, single point; V. cholerae BH1578 lux reporter, luminescence, 6 h; activation, % at 18.7 µM; actives 0.16% (n = 350,000); in the data active = activation mostly above about 9.7%, no sharp cut-off; inconclusive = no clear call, values can overlap the other calls; inactive = mostly below about 3.7%
# A number is an active result; . = inactive; ? = inconclusive; / = no result shown. A selection: hits, their analogues and other compounds. The true share with any hit is near 3.5%. Cut-off read from the data, not from the text of the source, unless noted: active = inhibition above about 30%; inconclusive = no clear call, values can overlap the other calls; inactive = below that.
SMILES,BoNT F protease,Autofluor counter,Anthrax LF prot,BoNT-A LC inh2,Vc quorum ag
CN(CCc1ccccn1)Cc1ccc(Cl)cc1,.,20900,.,.,.
Cc1ccc(-c2nnc(CSc3nnc(C)s3)o2)cc1,.,22331,.,.,.
Cc1nc(CN2CCC(c3ccccc3)CC2)cc(=O)[nH]1,.,.,.,.,.
Cc1ccc(S(=O)(=O)N2CCC(C(=O)OC(C)C(=O)NCc3ccc4c(c3)OCO4)CC2)cc1 (configuration not stated),.,23314,.,?,.
COc1ccc(C(CNC(=O)c2cccc(S(=O)(=O)Nc3ccccc3OC)c2)N2CCCCC2)cc1 (configuration not stated),.,.,.,.,.
Cc1ccc(S(=O)(=O)N(C)C)cc1NC(=O)COC(=O)c1sc2cc(Cl)ccc2c1Cl,.,.,.,.,.
N#Cc1c(N)sc2c1CCN(CCc1ccccc1)C2,.,.,.,64.8,.
CN(C)/C=C1\C(=O)N(c2ccc(Cl)cc2)CS1(=O)=O,.,23839,.,.,.
CC(C)(C)c1ccc(Cn2ccc(-c3ccc4c(c3)OCO4)n2)cc1,.,19826,.,.,.
O=C(NCc1cccs1)c1noc2c1CCCC2,.,.,.,.,.
CCCCCc1nnc(NC(=O)C2CCCO2)s1 (configuration not stated),.,20636,.,.,.
CCCOC(=O)c1cc(-c2ccc(/C=C3/C(=O)N(C)C(=O)C(C#N)=C3C)o2)ccc1Cl,.,22120,.,.,.
Cc1ccc2cc(CN(CC3CCCO3)S(=O)(=O)c3ccccc3)c3nnnn3c2c1 (configuration not stated),.,17821,.,.,.
CC(=O)Nc1ccc(NC(=O)C(C)Sc2nnc(-c3cccs3)o2)cc1 (configuration not stated),.,.,.,.,.
CCCCn1c(O)c(C(C)=NC(Cc2c[nH]c3ccccc23)C(=O)OC)c(=O)[nH]c1=O (configuration not stated),.,20728,.,.,.
CCCC(=O)Nc1ccc(Cl)c(NC(=O)c2cccc(OC)c2)c1,.,.,.,.,.
COc1ccc2cc3cc(C(=O)NCCCN4CCOCC4)oc3nc2c1,.,.,.,.,.
CC(C)N1CCC(N2CCN(CC#Cc3ccccc3)CC2CCO)CC1 (configuration not stated),.,.,.,.,.
CCOc1ccc(C2=Nn3c(nnc3-c3cccnc3)SC2)cc1,.,20067,.,?,.
Cc1cc2c(n1-c1ccc(Cl)cc1)CC(C)(C)CC2=O,.,19623,.,.,.
Cc1ccccc1Nc1nc(N)[nH]c(=O)c1N=O,.,.,.,.,/
CC1=CC(C)(C)N=C(NC#N)N1,.,19967,.,.,.
COC(=O)[C@@H]1Cc2c([nH]c3ccccc23)C(C)(C)N1C(=O)CCl,.,.,.,.,.
COC(=O)C1=C(C)N(Cc2cccnc2)C(=O)C1,.,22058,.,.,.
CCCSc1nc(O)c(CC)c(=O)n1C(C)CC (configuration not stated),.,19471,.,?,.
SMILES,BoNT F protease,Autofluor counter,Anthrax LF prot,BoNT-A LC inh2,Vc quorum ag
c1ccc(-c2ccc(CN3CCN(c4ncccn4)CC3)cc2)cc1,.,16137,.,.,.
Cc1nn(-c2ccccc2)cc1/C=N/O,.,.,.,.,.
O=[N+]([O-])c1cccc(S(=O)(=O)N2CCC(c3nc(-c4ccncc4)no3)CC2)c1,.,.,.,.,.
CCNC(=O)CSc1nnc(-c2ccc(OC)cc2)n1CC(C)C,.,21420,.,.,.
Cn1nnc2sc3c(c2c1=O)CCCC3,.,23005,.,.,.
CCOC(=O)N1CCN(C/C(C)=C/c2ccccc2)CC1,.,20298,.,?,.
O=C(O)c1ccc(C(=O)O)c(C(=O)c2ccccc2)c1,.,17146,.,.,.
CC1CC(C)CN(CCC(=O)Nc2ccc(Br)cc2)C1 (configuration not stated),?,.,.,.,.
CC(=O)c1cccc(OCC(=O)Nc2cccc(C(=O)Nc3c(C)n(C)n(-c4ccccc4)c3=O)c2)c1,.,.,.,.,.
COc1ccc(S(=O)(=O)N2CCC(C(=O)NCCc3ccccc3)CC2)cc1,.,.,.,.,.
CNc1nc(-c2ccccc2)nnc1C(F)(F)F,.,22123,.,?,.
CSc1ccccc1OCc1cc(C(=O)N(C)Cc2ccncn2)no1,.,.,.,.,.
Cc1nc2sc3c(c2c(=O)n1N)CCC3,.,.,.,.,.
O=C(c1ccc(S(=O)(=O)NCC2CCCO2)cc1)N1CCN(c2cccc(Cl)c2)CC1 (configuration not stated),.,.,.,.,.
CCN(CC)c1nc2ccccc2n2cnnc12,.,23917,.,.,.
Cn1c(SCC(=O)n2c3c(c4ccccc42)CCCC3)nnc1-c1ccccc1,.,22437,.,.,.
CCOc1ccc(CN(C)C(=O)c2cccc(S(=O)(=O)N3CCCC3)c2)cc1OC,.,.,.,.,.
O=[N+]([O-])c1ccccc1/C=N/Nc1nc(N2CCCC2)nc(N2CCCC2)n1,.,.,.,.,.
CCOc1ccc(CCNc2nc3c(c(=O)n(C)c(=O)n3C)n2CC)cc1OCC,.,16756,.,?,.
Cn1nccc1C(=O)N1CCN(S(=O)(=O)c2ccc(Br)s2)CC1,.,.,.,.,.
Cc1ccccc1NC(=O)c1ccc2c(c1)C(=O)N(CCC(C)C)C2=O,.,.,.,.,.
N#Cc1ccc(-c2ccc(F)cc2)nc1Oc1ccc(F)cc1,.,21827,.,.,.
CCc1ccc(CN(C(=O)c2cc3ccccc3oc2=O)C2CCS(=O)(=O)C2)cc1 (configuration not stated),.,.,.,.,/
CCOC(=O)c1ccc(NC(=O)CN2C(=O)CSC(C)C2=O)cc1 (configuration not stated),.,.,.,.,.
C=CCn1c(N)c(C(=O)NCCC2=CCCCC2)sc1=S,.,16404,.,.,.
CCOc1ccc(-c2nc(C#N)c(N3CCN(CC)CC3)o2)cc1,.,19650,.,?,.
O=C1CSc2cc(Cl)ccc2N1,.,.,.,.,/
CCC(=O)Nc1cccc(NC(=O)CSc2nnnn2C)c1,.,16778,.,.,.
COC(=O)c1sccc1NC(=O)COc1ccccc1Cl,.,.,.,.,.

# Compound activity deposited in PubChem by several laboratories.
